A selection: hits, their analogues and other compounds. The true share with any hit is near 21%.
Pf growth 96h: Primary qHTS for delayed death inhibitors of the malarial parasite plastid, 96 hour incubation. P. falciparum luciferase reporter growth, 96 h. Potency, µM (highest dose often 28.7 µM), usual class: inhibitors. 6.9% of 320,000 active. AID 504834, 2011
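Erythrocytes infected with luciferase-expressing P. falciparum were dispensed at 2% hematocrit and 0.05% parasitemia (final), then incubated with compounds 96 hours at 37 C in 5% CO2. Luminescence after detection reagent addition reported growth.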
Cycloheximide cs: Cycloheximide Counterscreen for Small Molecule Inhibitors of Shiga Toxin | cell reporter, cycloheximide protein synthesis inhibition counterscreen | max response, % | 12% of 300,000 active | AID 2314, 2010; in the data active means max response mostly above about 13%, no sharp cut-off; inactive means mostly below about 14%; further: read at 38.3 µM for the half of the compounds with a filed dose
AMA1 RON2 block: qHTS for Inhibitors of AMA1-RON; Towards Development of Antimalarial Drug Lead: Primary Screen; Plasmodium falciparum AMA1 (3D7) - RON2 peptide interaction; AlphaScreen AMA1-biotinylated RON2 peptide binding; Potency, µM (top dose mostly 58.2 µM), actives largely listed as inhibitors; 0.2% of 360,000 active; AID 720542, 2013; further: nearly all actives have a fitted effect of over 45% in size
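AMA1 (3D7) with his tag at 25 nM final met compounds first, then biotinylated RON2 peptide at 25 nM; detection used donor plus acceptor beads, 10 µg/mL apiece, read by AlphaScreen after 30 min at room temperature.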
HCV inhibitor: qHTS Assay for Inhibitors of Hepatitis C Virus (HCV); 3.4% of 340,000 active; Potency, µM (top dose mostly 41.8 µM), hits mostly inhibitors; AID 651820, 2012; Huh7.5.1 HCVcc-Cre infection, luciferase reporter, 44 h
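Luciferase read-out (15 sec integration) after a 15 min room-temperature substrate step quantifies HCVcc-Cre infection. Cells, 1,000 per well, had compound added 4 h post-plating, then virus at ~0.5 moi, and were cultured 44 h.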
Pf growth 48h: Primary qHTS for delayed death inhibitors of the malarial parasite plastid, 48 hour incubation; P. falciparum luciferase growth in erythrocytes, 48 h; Potency, µM (top dose mostly 28.7 µM), hits mostly inhibitors; 5.9% of 310,000 active
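Growth was read as firefly luciferase luminescence after a 48 h, 37 C, 5% CO2 exposure of compounds to reporter-bearing P. falciparum cultures (0.1% parasitemia, 2% hematocrit final) in Albumax-supplemented RPMI 1640.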
Shiga toxin inh: A qHTS for Small Molecule Inhibitors of Shiga Toxin; Vero cells, Shiga toxin protein synthesis inhibition reporter; inhibition, % at 38.7 µM; 9.2% of 290,000 active; AID 2315, 2010; in the data active means inhibition mostly above about 28%, no sharp cut-off; inactive means mostly below about 43%
A number is an active result; – = inactive; ? = inconclusive; · = not tested or not shown; [ ] = another dose, or the depositor's remark. Unless noted, the call rests on the fitted dose curve; in most records, active means well fitted curve in the direction sought with a large enough effect; inconclusive means small, poorly fitted or top-dose-only effect, or another doubt; inactive means no such curve, though single readings can be large; an effect the other way counts as inactive or inconclusive.

SMILES | Pf growth 96h | Cycloheximide cs | AMA1 RON2 block | HCV inhibitor | Pf growth 48h | Shiga toxin inh
COc1ccc(C(CNC(=O)Cc2cccs2)N(C)C)cc1 (configuration not stated) | – | 11 | – | – | – | –
CC(C)Cn1c(SCC(=O)N2CCCc3ccccc32)nc2ccccc2c1=O | ? | – | – | ? | ? | –
N/C(=N\OC(=O)COc1ccc2ccccc2c1Br)c1ccccn1 | –[1.15 µM] | 56 | – | – | – | 119
CCCCNC(=O)C1(C)CCCCN1C(=O)c1ccc2sccc2c1 (configuration not stated) | · | · | – | · | · | ·
Nc1ccc(Nc2ccccc2)c(Cl)c1 | · | 27 | – | – | – | 52
CCCC(=O)n1nc(-c2ccc(C)cc2)nc1NCc1ccco1 | – | 31.7 | – | – | – | 76.1
COc1cc(OC)c(NC(=O)CSc2nc3ccncc3[nH]2)cc1Cl | – | · | · | · | – | ·
COc1cccc(CN(C)Cc2cc(=O)oc3c(C)c(C)ccc23)c1 | – | 16 | – | ? | – | –
COc1cc(OC)cc(C(=O)Nc2cccc(NC(C)=O)c2)c1 | – | – | – | – | – | –
O=C(NC1CC1)c1cccc(Nc2ccc(-c3ccc4c(c3)OCCO4)nn2)c1 | –[5.75 µM] | 31 | – | 10µM | ? | 55
Nc1sc(Cc2ccccc2)cc1C(=O)c1c(-c2ccccc2)[nH]c2ccccc12 | · | · | – | · | · | ·
Cc1onc(-c2ccccc2)c1CNC(=O)Nc1ccc(C(F)(F)F)cc1 | 4.15µM | – | – | ? | 6.57µM | –
CCc1ccc(-c2nc(CS(=O)CC(=O)NCCc3ccccc3)c(C)o2)cc1 (configuration not stated) | ? | 21 | – | ? | – | –
Cc1ccc(C2CCN(C(=O)Nc3ccc(F)cc3)C2)cc1 (configuration not stated) | ? | 19 | – | – | – | 89
CC1CCCN(C(=O)COC(=O)c2ccc3[nH]c4c(c3c2)CCCC4)C1 (configuration not stated) | – | · | – | ? | – | ·
COC(=O)c1c(-c2ccncc2)csc1NC(=O)c1ccoc1C | · | 21 | – | ? | – | 66
ClN=C1C=CC=CC1=NCl | · | · | – | · | · | ·
Cc1ccc(/C=N/Nc2cccc(C(=O)O)c2)s1 | – | 86 | – | – | – | 126
Cc1ccc(NC(=O)CN(C)C(=O)Nc2ccc(C)cc2)cc1 | – | 22 | – | – | – | 69
COc1ccc(OC)c(S(=O)(=O)NC2CC(=O)N(c3cccc(F)c3)C2)c1 (configuration not stated) | – | · | – | –[8.37 µM] | – | ·
O=C(c1cccc(S(=O)(=O)N2CCc3ccccc32)c1)N1CCCC(C(F)(F)F)C1 (configuration not stated) | ? | · | – | 11µM | ? | ·
COc1ccc(C2C(C(=O)N3CCN(c4ccccn4)CC3)CC(=O)N2c2ccc(OC)cc2)cc1 (configuration not stated) | – | – | – | – | 4.7µM | –
CC(C)(C)OC(=O)NCc1ccc(NC(=O)c2nc[nH]c2C(=O)NCCCNC(=O)c2[nH]cnc2C(=O)Nc2ccc(CNC(=O)OC(C)(C)C)cc2)cc1 | · | · | – | – | · | ·
COc1cccc(OCCSc2nc(N)cc(N)n2)c1 | – | 38.1 | – | ? | · | –
CN(C)Cc1c(O)ccc2c1O/C(=C\C=C\c1ccccc1)C2=O | – | 13 | – | – | 1.7µM | –
SMILES | Pf growth 96h | Cycloheximide cs | AMA1 RON2 block | HCV inhibitor | Pf growth 48h | Shiga toxin inh
C/C(=N\NC(=O)c1cccc(C)c1)c1cccc(NC(=O)c2ccco2)c1 | – | 19 | – | – | – | –
COc1ccc(NC(=O)CCCn2c(=O)c3sccc3n(Cc3ccccc3)c2=O)cc1 | ? | 26 | – | ? | ? | –
CC(Nc1ccc(Cl)cc1)c1cc(Cl)ccc1O (configuration not stated) | – | – | – | – | 9.3µM | –
COc1ccc2c(c1)cc(C(O)c1ccccn1)n2S(=O)(=O)c1ccccc1 (configuration not stated) | – | 19 | – | – | – | 41
CC1=NN(c2nc(-c3ccc(Cl)cc3)cs2)C(=O)C1 | – | 15 | – | – | – | –
OC(c1ccccc1)c1ncc(-c2cccc(OCc3ccccc3)c2)[nH]1 (configuration not stated) | · | · | – | · | · | ·

Bioassay records (PubChem)
